The nature of experiment [1]: qHTS assay to identify small molecule agonists of the hypoxia (HIF-1) signaling pathway - cell viability counter screen (AID 1224844; calls by dose curve; also: nearly all actives have a fitted effect of over 50% in size; also: potency is read from the fitted curve at half-maximal effect). The method in brief: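 Multiplexed with the HRE beta-lactamase assay, this viability read used CellTiter-Glo luminescence (30 min, RT) on HRE-bla ME-180 cells treated 17 hrs with compounds in 0.5% dialyzed FBS medium.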
Experiment [2] is described as follows: qHTS assay to identify small molecule agonists of H2AX (AID 1224845; active = well fitted activation curve with a large enough effect in the signal ratio in the repeat runs, not every such curve was filed as active; the % refers to the signal ratio; also: potency is read from the fitted curve at half-maximal effect). The gist of the method:
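Wild-type CHO-K1 cells, plated overnight, exposed 3hr at 37C to 15 concentrations (0.76% DMSO final). Lysed, then HTRF anti-pH2AX (S139) cryptate and anti-H2AX-d2 antibodies, 24 hr room temperature; 665/620 nm emission read.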
On the technique in general: qHTS replaces the single test concentration by a dilution series.

Experiment [3] can be described thus: qHTS RealTime-Glo MT Cell Viability Assay in HEK293 cells - 32 hour (AID 1224868). Also: nearly all actives have a fitted effect of over 50% in size. Also: potency is read from the fitted curve at half-maximal effect. The gist of the method: (§1)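 Tox21 10K qHTS, HEK293, 600 cells/well, RealTime-Glo reagent co-dispensed with cells; 5 h preincubation, compound by pintool, 37 C, luminescence at 0–40 h.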
A short description of experiment [4]: A CellTox Green Cytotoxicity Assay to monitor cytotoxicity in HEK293 cells - 0 hour (AID 1224869). Also: nearly all actives have a fitted effect of over 50% in size. The gist of the method: (§2)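 Seeding of HEK293 cells together with cytotoxicity dye preceded a 5 h incubation at 37 C/5% CO2. Test compounds in DMSO were then added and fluorescence monitored across 40 h.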
Experiment [5] in a line: A CellTox Green Cytotoxicity Assay to monitor cytotoxicity in HEK293 cells - 40 hour (AID 1224871). Also: nearly all actives have a fitted effect of over 45% in size. Also: potency is read from the fitted curve at half-maximal effect. The gist of the method:
as §2

Experiment [6] can be described thus: qHTS RealTime-Glo MT Cell Viability Assay in HEK293 cells - 40 hour (AID 1224874). Also: nearly all actives have a fitted effect of over 50% in size. Also: potency is read from the fitted curve at half-maximal effect. The following applies: RealTime-Glo luminescence; max response: active compounds read low. The gist of the method:
(§3)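 Tox21 screen in HEK293 using RealTime-Glo MT chemistry, with cells and reagent co-dispensed. Luminescence proportional to viable cell number was captured at intervals during 40 h compound exposure at 37 C.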

Experiment [7] can be described thus: A CellTox Green Cytotoxicity Assay to monitor cytotoxicity in HepG2 cells - 16 hour (AID 1224876). Also: nearly all actives have a fitted effect of over 45% in size. The gist of the method: (§4)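 Nonlytic assay: viable cells exclude the dye, so fluorescence scales with cell death. HepG2 at 600 cells/well, compounds added after 5 h, signal read across 40 h.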
The nature of experiment [8]: qHTS RealTime-Glo MT Cell Viability Assay in HepG2 cells - 32 hour (AID 1224877). Also: nearly all actives have a fitted effect of over 55% in size. Also: potency is read from the fitted curve at half-maximal effect. The method in brief: (§5)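 Cells + NanoLuc/prosubstrate dispensed (600 cells/well) → 5 h at 37 C/5% CO2 → compounds in DMSO transferred → 40 h incubation at 37 C, luminescence read at 0, 8, 16, 24, 32, 40 h.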
Experiment [9] in a line: A CellTox Green Cytotoxicity Assay to monitor cytotoxicity in HepG2 cells - 24 hour (AID 1224878). Also: nearly all actives have a fitted effect of over 45% in size. Also: potency is read from the fitted curve at half-maximal effect. The method in brief: as §4
Experiment [10] is described as follows: A CellTox Green Cytotoxicity Assay to monitor cytotoxicity in HepG2 cells - 40 hour (AID 1224879). Also: nearly all actives have a fitted effect of over 40% in size. Also: potency is read from the fitted curve at half-maximal effect. The gist of the method: as §4
Experiment [11] in a line: qHTS RealTime-Glo MT Cell Viability Assay in HEK293 cells - 0 hour (AID 1224880). Also: top concentration of the series differs between compounds; nearly all actives have a fitted effect of over 45% in size. The method in brief: as §3
Experiment [12] in a line: qHTS assay to identify small molecule agonists of H2AX - cell viability counter screen (AID 1224847; calls by dose curve; also: top concentration of the series differs between compounds; nearly all actives have a fitted effect of over 30% in size). The gist of the method:
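For this counter screen, overnight-attached CHO-K1 cells received test compounds (15 concentrations, 0.76% DMSO final); 3 hr later at 37C, CellTiter-Glo reagent was added and luminescence recorded after 30 min at room temperature.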

Experiment [13] can be described thus: qHTS RealTime-Glo MT Cell Viability Assay in HepG2 cells - 24 hour (AID 1224867). Also: nearly all actives have a fitted effect of over 50% in size. The gist of the method:
as §5

Experiment [14] is described as follows: qHTS RealTime-Glo MT Cell Viability Assay in HepG2 cells - 40 hour (AID 1224870). Also: nearly all actives have a fitted effect of over 50% in size. The method in brief: (§6)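 HepG2 cells (600/well) mixed with RealTime-Glo MT reagent, settled 5 h at 37 C/5% CO2 before compound addition. Nonlytic NanoLuc luminescence from viable-cell prosubstrate reduction read repeatedly during 40 h treatment at 37 C.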
The nature of experiment [15]: qHTS RealTime-Glo MT Cell Viability Assay in HEK293 cells - 16 hour (AID 1224872). Also: nearly all actives have a fitted effect of over 50% in size. Also: potency is read from the fitted curve at half-maximal effect. The method in brief:
as §1

Experiment [16] is described as follows: qHTS RealTime-Glo MT Cell Viability Assay in HepG2 cells - 8 hour (AID 1224873). Also: nearly all actives have a fitted effect of over 55% in size. The method in brief: as §6
The nature of experiment [17]: A CellTox Green Cytotoxicity Assay to monitor cytotoxicity in HEK293 cells - 24 hour (AID 1224875). Also: nearly all actives have a fitted effect of over 45% in size. The method in brief:
as §2

The nature of experiment [18]: qHTS assay to identify small molecule agonists of the estrogen related receptor (ERR) signaling pathway from Tox21 library (AID 1224849; calls by dose curve; also: nearly all actives have a fitted effect of over 15% in size). The following applies: ERR reporter cell line, ONE-Glo luciferase, 18 h; at 92.4 µM (top of the series) unless noted. The method in brief: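 Six hours post-seeding at 37 C/5% CO2, ERR cells receive DMSO-solubilised compounds; after 18 h at 37 C, ONE-Glo reagent is applied and luminescence recorded.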

A short description of experiment [19]: qHTS assay to identify small molecule antagonists of the estrogen related receptor (ERR) signaling pathway from Tox21 library (AID 1224848). Also: nearly all actives have a fitted effect of over 50% in size. The gist of the method: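 Luminescent reporter read-out (ONE-Glo) from NTP's ERR cell line after 18 h treatment at 37 C with DMSO-dissolved Tox21 compounds; cells pre-plated 6 h beforehand at 2,000 per well.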
The nature of experiment [20]: qHTS assay to identify small molecule agonists of the hypoxia (HIF-1) signaling pathway (AID 1224846; active = well fitted activation curve with a large enough effect in the signal ratio in the repeat runs, not every such curve was filed as active; the % refers to the signal ratio). The gist of the method:
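Hypoxia-pathway activation was scored as increased beta-lactamase from an HRE-controlled reporter in ME-180 cells; plated at 2,000 cells per well with 0.5% dialyzed FBS, they were exposed 17 hrs to compounds and then given CCF4-AM.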

The structures appear in SMILES notation. A number with no mark means an inactive call. Inconclusive results are not listed. Active and inactive are the calls of the source. Unless noted, calls follow the shape of the dose curve; as a rule, active = well fitted curve in the direction sought with a large enough effect in the repeat runs; inconclusive = weak or mixed curves; inactive = no such curve, though single readings can be large; an effect the other way counts as inactive or inconclusive.
% is scaled to controls: 0 for no effect and ±100 for the full control effect.

Regarding `C=CC(=O)OCC(C)OCC(C)OCC(C)OC(=O)C=C` (stereo not given), the Potency entry in experiment [1], in experiment [4], in experiment [7] and in experiment [11] was “inactive” throughout. Also, the Potency is 101 µM (active) in [2]; 43.6 µM (active) in experiment [3]; 54.9 µM (active) in experiment [5]; 43.6 µM (active) in experiment [6]; 54.9 µM (active) in [8]; 54.9 µM (active) in [9]. Also, the Potency in experiment [10] was 49 µM (active).
With `O=C(c1ccccc1)c1ccc2n1CCC2C(=O)O` (stereo not given), the Potency result in experiment [1], in experiment [2], in experiment [12], in experiment [13], in [3] and in experiment [4] was “inactive” each time. The Potency entry in [14], in experiment [5], in experiment [15], in experiment [16], in [17] and in experiment [7] was “inactive” throughout. For the same compound, the Potency entry in [8], in experiment [9] and in [10] was “inactive” throughout. In addition, the max response in experiment [6] was 0.683%.
Take `CC(C)(C)c1cc(O)c(C(C)(C)C)cc1O`: the Potency result in experiment [1], in [2], in [12], in [13], in [4] and in [14] was “inactive” throughout. For the same compound, the Potency entry in experiment [5], in experiment [16], in [8], in experiment [10] and in experiment [11] was “inactive” in each case. For the same compound, the activity change, positive = activation in [18] was -60.5%. For the same compound, the figures for the Potency in experiment [3], in experiment [15] and in experiment [6] were 24.5 µM (active), 17.4 µM (active) and 30.9 µM (active), respectively.
Regarding `O=C(O)Cn1c(C(=O)Nc2nc(-c3ccccc3Cl)cs2)cc2ccccc21`, the Potency in [1] is 8.49 µM (active). Also, the Potency entry in experiment [2], in experiment [12], in experiment [13], in experiment [3], in experiment [4] and in experiment [14] was “inactive” each time. Further, the Potency entry in [5], in experiment [15], in [16], in experiment [7], in experiment [8] and in [9] was “inactive” in each case. The Potency entry in experiment [10] was “inactive”. In addition, the max response in experiment [6] is -2.19%.
For the compound `CCCCCCCC/C=C\CCCCCCCC(N)=O`, the Potency entry in experiment [1], in [2], in [19], in experiment [13], in experiment [4] and in experiment [16] was “inactive” each time. Besides, the Potency entry in [7], in experiment [8] and in experiment [11] was “inactive” each time. Also, in experiment [18], the activity change, positive = activation is -4.69%. Further, the Potency in [9] was 24.5 µM (active); in experiment [10], 34.7 µM (active).
In the case of `CC(O)C1CCCCC1` (stereo not given), the Potency result in experiment [1], in experiment [12], in [19], in experiment [13], in experiment [3] and in [4] was “inactive” throughout. Besides, the Potency entry in [14], in [5], in [15], in [16], in [17] and in [7] was “inactive” throughout. For the same compound, the Potency entry in experiment [8], in [9], in experiment [10] and in experiment [11] was “inactive” throughout. In addition, in [18], the activity change, positive = activation was 6.48%. For the same compound, in experiment [6], the max response was 3.26%.
As to `Cc1cc(C)c(S(=O)(=O)O)cc1N=Nc1cc(S(=O)(=O)O)c2ccccc2c1O`, the Potency result in [1], in experiment [13], in experiment [4], in experiment [14], in [5] and in experiment [16] was “inactive” throughout. In addition, the Potency result in experiment [7], in experiment [8], in experiment [9] and in experiment [10] was “inactive” throughout. Also, the call in experiment [20] was inactive.
Consider `COC(=O)C(C)=O`, for which the Potency result in experiment [1], in experiment [12], in experiment [19], in experiment [13], in [3] and in experiment [4] was “inactive” in each case. Also, the Potency entry in [5], in experiment [15], in [17], in [7], in experiment [8] and in experiment [9] was “inactive” each time. Moreover, the Potency result in experiment [10] and in [11] was “inactive” each time. In addition, in [20], the compound was called inactive. Besides, the activity change, positive = activation in experiment [18] was -4.12%. In addition, the max response in experiment [6] was -0.909%.

The values above are taken from PubChem BioAssay (Tox21).
